# Screening data deposited in PubChem BioAssay by National Center for Advancing Translational Sciences (NCATS).
# G9a inh = inhibitors of human histone lysine methyltransferase G9a. Potency, µM (top dose mostly 102 µM), inactives show top-dose activity, negative = inhibition, hits mostly inhibitors. G9a H3K9 monomethylation, AlphaScreen, 2 h. AID 504332. Q96KQ7. 350,000 tested, 8.8% active; also: potency is read from the fitted curve at half-maximal effect; % is scaled to controls: 0 for no effect and ±100 for the full control effect; nearly all actives have a fitted effect of over 75% in size
#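 G9a (20 nM) was preincubated 15 min with compound, then reacted 2 h at room temperature with 500 nM biotin-H3K9 peptide and 20 µM SAM. Monomethyl-H3K9 detected by AlphaScreen using anti-H3K9me1 antibody.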
# PI5P4K alpha inh = PI5P4K alpha (human) kinase inhibition | AID 652105 | PI5P4Kalpha enzyme, ADP-Glo luminescence, 60 min; stronger effect = lower value | max response, % | 330,000 tested, 1.2% active | P48426; active = max response of -50% or lower; inconclusive = between -30% and -50%; inactive = -30% or higher; also: value at the top dose of about 77 µM; % is scaled to controls: 0 for no effect and ±100 for the full control effect
#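 Quantitative HTS of the MLSMR library against PI5P4Kalpha with substrate. ATP added last at 5 microM final; room temperature, 60 minutes. Remaining ATP depleted, ADP converted and read as luminescence.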
# JMJD2A Tudor inh = blocks the human JMJD2A Tudor domain | 390,000 tested, 4.4% active | Potency, µM (top dose mostly 114 µM), for inactives: at the top dose activity change, negative = inhibition, hits mostly inhibitors | O75164 | AlphaScreen JMJD2A-Tudor / H3K4me3 peptide binding | AID 504339; also: potency is read from the fitted curve at half-maximal effect; % is scaled to controls: 0 for no effect and ±100 for the full control effect; nearly all actives have a fitted effect of over 50% in size
# PLK1 PBD block = PLK1 (human) polo-box domain binding inhibition; Potency, µM, without a hit: max response, negative = inhibition, most hits filed as inhibitors; 360,000 tested, 2.8% active; Plk1 PBD binding of FITC phosphopeptide, fluorescence polarization; also: potency is read from the fitted curve at half-maximal effect; series mostly up to about 57 µM; % is scaled to controls: 0 for no effect and ±100 for the full control effect; nearly all actives have a fitted effect of over 65% in size
# Target sequence (P53350 whole entry, looked up, the tested form may be a part): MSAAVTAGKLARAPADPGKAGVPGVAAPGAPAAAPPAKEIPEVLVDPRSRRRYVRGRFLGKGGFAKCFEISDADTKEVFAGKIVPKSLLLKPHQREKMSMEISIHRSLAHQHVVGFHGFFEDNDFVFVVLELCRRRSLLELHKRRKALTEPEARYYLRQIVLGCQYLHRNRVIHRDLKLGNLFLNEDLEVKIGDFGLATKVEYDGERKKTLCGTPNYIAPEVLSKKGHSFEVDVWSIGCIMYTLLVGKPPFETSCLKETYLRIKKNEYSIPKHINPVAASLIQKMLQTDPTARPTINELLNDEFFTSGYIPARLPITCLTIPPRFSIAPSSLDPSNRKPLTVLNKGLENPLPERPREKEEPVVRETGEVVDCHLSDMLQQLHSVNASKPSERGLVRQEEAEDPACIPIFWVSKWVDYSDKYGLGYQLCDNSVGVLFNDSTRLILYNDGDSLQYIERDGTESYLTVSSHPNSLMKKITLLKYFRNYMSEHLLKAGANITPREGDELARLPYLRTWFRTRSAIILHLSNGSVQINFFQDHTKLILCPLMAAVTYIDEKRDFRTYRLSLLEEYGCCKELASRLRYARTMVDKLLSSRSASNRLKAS
# HP1b binding inh = HP1-beta chromodomain-methylated histone interaction inhibition | AlphaScreen HP1-beta / biotin-H3K9me3 peptide binding | Potency, µM (doses to about 114 µM), for the others: top-dose activity change, negative = inhibition, actives largely listed as inhibitors | 390,000 tested, 0.56% active | AID 540317; also: potency is read from the fitted curve at half-maximal effect; nearly all actives have a fitted effect of over 70% in size
#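 AlphaScreen: HP1-beta (50 nM) preformed 30 min with biotin-H3(1-18)K9me3 peptide (50 nM) in PBS pH 7.4, 0.01% Tween-20. Compound added for 30 min at RT, then streptavidin donor/nickel chelate acceptor beads (10 ug/mL) for 30 min.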
# BAZ2B inh = BAZ2B (human) inhibition; Q9UIF8; AlphaScreen BAZ2B-H3K14Ac peptide displacement; Potency, µM (doses to about 114 µM), for inactives: at the top dose activity change, negative = inhibition, usual class: inhibitors; 360,000 tested, 4.4% active; also: potency is read from the fitted curve at half-maximal effect; % is scaled to controls: 0 for no effect and ±100 for the full control effect; nearly all actives have a fitted effect of over 60% in size
#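 BAZ2B 50 nM plus b-H3(5-23)K14Ac 50 nM, PBS pH 7.4/0.01% Tween-20, 30 min RT; compound added (max 110 uM), 30 min RT; streptavidin donor/Ni-chelate acceptor beads 10 ug/mL final, 20 min dark; AlphaScreen read.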
# * hit, by the source's call; ? = inconclusive; . = no result shown; [ ] = another dose, or the depositor's remark. Only some compounds are listed: those with a hit (about 12% of all), similar ones and a draw of the others. Unless noted, calls follow the shape of the dose curve; as a rule, active = well fitted curve in the direction sought with a large enough effect; inconclusive = small, poorly fitted or top-dose-only effect, or another doubt; inactive = no such curve, though single readings can be large; an effect the other way counts as inactive or inconclusive.
SMILES,G9a inh,PI5P4K alpha inh,JMJD2A Tudor inh,PLK1 PBD block,HP1b binding inh,BAZ2B inh
O=C(Cn1sc2ccccc2c1=O)Nc1ccc(Br)cc1,.,-83*,.,3µM*,.,.
Cc1ccc2c(Cl)cc(Cl)c(OCC(=O)Nc3cc(S(=O)(=O)N(C)C)ccc3C)c2n1,71µM*,0,-22%,2%,52%,2%
CCn1nc(C)cc1-c1n[nH]c(=S)n1N,2.8µM*,3,8.9µM*,-3%,?,?
CC12CC(NC(=O)N1c1cccc(C(=O)N3CCCCC3)c1)c1ccccc1O2 (stereo not drawn),25%,4,0%,-2%,31%,-11%
CCN(CC)c1ccc(NC(=O)C2CCN(S(=O)(=O)c3cnc[nH]3)CC2)c(C)c1,11µM*,.,?,.,11%,.
COc1ccc(C(=O)C[N+]2(C)CCOCC2)cc1,13µM*,.,22µM*,0%,26%,?
Cn1cc(C(=O)N2CCCC(Nc3ccc(F)cc3)C2)c2ccccc21 (stereo not drawn),18%[0.501 µM],3,-30%,-6%,-2%[57 µM],12%
CCOC(=O)c1cc2ccccc2n1C1CCN(CCc2ccccc2)CC1,.,13,.,-4%,.,.
COc1cc2[nH]c(=S)nc(NCc3cccnc3)c2cc1OC,45µM*,-1,-5%,-8%,64%,-18%
Cc1ccc(-n2c(C)cc(/C=C3\NC(=O)NC3=O)c2C)c(C)c1,?,?,35µM*,21µM*,?,40µM*
O=C(CCN1c2ccccc2Sc2ccccc21)OCC(=O)N1CCN(C(=O)c2ccco2)CC1,?,-11,?,-2%,?,50µM*
COc1ccc(/C=N/N2CCN(c3ccccc3OC)CC2)cc1Br,3%[0.501 µM],25,?,-2%,-13%,40µM*
C/C(=N\OCC(=O)Nc1nc2ccccc2s1)c1ccccc1,-12%[59 µM],-1,-3%,0%,40%,-6%
N[C@H](C(=O)O)[C@H](Cc1ccccc1)C(=O)O,7.1µM*,.,.,.,.,.
Cc1ccc(NCC(=O)N/N=C/c2cccn2C)cc1,.,4,?,-9%,-26%,40µM*
CCCCN(CCO)CCCC,9%[0.501 µM],3,0%,1%,36%,-5%
CCN1CCN(C(=O)CCNC(=O)Cn2cnc3ccccc3c2=O)CC1,?,-7,-4%,-16%,-1%,6%
CC1=CC(C)(C)Nc2ccc(OC(=O)CCN3C(=O)c4ccccc4C3=O)cc21,20µM*,-4,-19%,-6%,?,35µM*
CC(C)(C)c1cc(=O)[nH]c(SCc2ccccc2Cl)n1,9%,24,5%,-20%,44%,-14%
O=C(CSc1n[nH]c(-c2ccccc2)n1)NCc1cccc(C(=O)O)c1,.,-10,-10%,-11%,12%[57 µM],-7%
CCOC(=O)C1C(=O)NC(SCC(=O)Nc2nccs2)=C(C#N)C1c1ccccc1OCC (stereo not drawn),1.6µM*,.,56µM*,2.7µM*,?,-35%
O=C(NCc1ccco1)/C(=C\c1ccco1)NC(=O)c1ccco1,45µM*,-5,-20%,-6%,23%,10%
Cc1cc(C)c([N+](=O)[O-])cc1-c1ccc(/C=N/c2c(-c3ccco3)nc3ccccn23)o1,17%[0.501 µM],?,6.3µM*,-6%,?,10µM*
CC(C)c1ccc(N(CC(=O)NC2CCCC2)C(=O)CCC(=O)Nc2ccccn2)cc1,18%,5,50µM*,24µM*,8%,2%
CC1=C(O)C(=O)C(c2c(C)cc(C)c(Br)c2C)=C(O)C1=O,.,0,.,?,.,.
SMILES,G9a inh,PI5P4K alpha inh,JMJD2A Tudor inh,PLK1 PBD block,HP1b binding inh,BAZ2B inh
CC1(C)C(O)C=C[C@@]2(C)C1CC(=O)O[C@@]1(C)C3=CC(=O)OC(c4ccoc4)[C@]3(C)CCC21 (stereo partly drawn),-17%[2.33 µM],.,.,.,.,.
CCCc1cc(=O)oc2c3c(cc(OCC(=O)N4CCC(C(=O)O)CC4)c12)OC(C)(C)CC3,.,.,.,6%,.,.
CC1(C)C2CCC1(C)C(SC(=N)N)C2 (stereo not drawn),.,2,-4%,2%,37%,.
Cc1ccc(NC(=O)C2CCN(c3ncnc4sc(C)c(C)c34)CC2)cc1S(=O)(=O)N(C)C,14µM*,-2,-14%,8%,7%,-1%
CCC(CC)c1nnc(NC(=O)c2c(-c3ccccc3)noc2C)s1,40µM*,3,-17%,?,14%,-2%
N=C1/C(=C\c2ccc(-c3cc(Cl)cc(Cl)c3)o2)C(=O)N=C2SC=C(c3ccccc3)N12,-8%,?,-19%,-7%,12%,-1%
COc1ccc(OC)c(C2C(C(C)=O)=C(O)C(=O)N2Cc2cccnc2)c1 (stereo not drawn),?,.,-10%,-12%,27%,?
Cn1cccc1CC(=O)N/N=C/c1ccc(Cl)c([N+](=O)[O-])c1,50µM*,-12,-29%,3%,5%,40µM*
CCOC(=O)c1c(CS(=O)(=O)c2ccccc2)n(C)c2cc(Br)c(O)c(CN(C)C)c12,-6%,0,-18%,-11%,6%,19%
CC(C)[C@]1(c2ccccc2)ON(c2ccccc2C(F)(F)F)C1=O,12%[0.501 µM],.,.,.,.,94%
C[C@@H]1CN([C@H](C)CO)C(=O)c2cc(Br)cnc2O[C@H]1CN(C)C(=O)CC1CC1,.,3,.,-1%,.,.
Oc1c(Br)cc(Br)c2cccnc12,-41%[2.33 µM],-22,40µM*,-23%,30%,.
CCc1ccc2ncc(S(=O)(=O)c3ccc(Cl)cc3)c(N3CCN(CC)CC3)c2c1,-49%[59 µM],.,?,.,5%,?
CCOC(=O)c1[nH]c2ccc(Br)cc2c1NC(=O)CCN1CCC(C)CC1,15%[59 µM],6,-15%[57.1 µM],?,4%,12%
COc1cc(OC)c(OC)cc1CNC(=O)c1ccc(S(=O)(=O)N2CCCCC2)cc1,-10%[12.7 µM],3,-29%,-2%,-11%,-9%
Clc1ccc(OCCCCSc2ncccn2)cc1,?,4,159%,30µM*,303%,146%
O=C(NCc1ccccc1)C1CC(=O)N(c2ccc(OCC(=O)N3CCOCC3)cc2)C1 (stereo not drawn),16%,-3,-1%,-13%,40%,-3%
O=C(Cn1nc(C(=O)O)c2ccccc2c1=O)c1cc(F)ccc1F,26%[59 µM],-23,-22%[11.4 µM],17µM*,-6%,25%
CCOC(=O)c1c(S(=O)(=O)NCCCc2ccco2)c(C)n(C)c1C,45µM*,-1,?,-13%,-5%,56µM*
